The results in this text go back to PubChem BioAssay (NCI).

Assay in all cases: NCI-60 one-dose screen, 48 h (100 = growth as untreated, 0 = no growth, -100 = all killed)
One test relates to HCT-15 colon. The conditions noted are these: 10 µM unless noted.
The subject of the next test is HT29 colon. The settings on record: 10 µM unless noted.
In a further test the test system is SNB-19 CNS. The conditions noted are these: 10 µM unless noted.
In another test the test system is U251 CNS. The settings on record: 10 µM unless noted.
In a further test the test system is PC-3 prostate. The conditions noted are these: 10 µM unless noted.
The subject of a further test is SK-MEL-5 melanoma. The conditions noted are these: 10 µM unless noted.
For the next test, the system named is UACC-62 melanoma. The settings on record: 10 µM unless noted.
The next test concerns LOX IMVI melanoma. The conditions noted are these: 10 µM unless noted.
A further test has as its system SK-MEL-28 melanoma. The conditions noted are these: 10 µM unless noted.
The subject of another test is SK-MEL-2 melanoma. The conditions noted are these: 10 µM unless noted.
A further test relates to EKVX NSCLC. The conditions noted are these: 10 µM unless noted.
In another test the test system is SN12C renal. The conditions noted are these: 10 µM unless noted.
The next test deals with UO-31 renal. The conditions noted are these: 10 µM unless noted.
The test system of another test is TK-10 renal. The conditions noted are these: 10 µM unless noted.
Another test has as its system ACHN renal. The conditions noted are these: 10 µM unless noted.
The subject of another test is CAKI-1 renal. The conditions noted are these: 10 µM.
In another test the test system is A498 renal. The settings on record: 10 µM unless noted.
The test system of a further test is CCRF-CEM leukemia. The conditions noted are these: 10 µM unless noted.
The subject of the next test is MOLT-4 leukemia. The conditions noted are these: 10 µM unless noted.
In a further test the test system is SNB-75 CNS. The conditions noted are these: 10 µM unless noted.

Compounds without any hit were thinned out: in the full panel of roughly 83,000, 20% have a hit.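 Treatment: one concentration, 48 hours, 96-well format. Scoring: percent growth, with anything below 10 considered active.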 A number with no mark means an inactive call. Active and inactive are the calls of the source.

For the compound `O=C1[C@H]2Cc3c([nH]c4ccccc34)[C@H](c3ccc(Cl)cc3)N2C(=O)CN1C1CCN(Cc2c(Cl)cccc2Cl)CC1`, the growth was 39.5% in the test with HCT-15 colon; 18.2% in the test with HT29 colon; 80.6% in the test on SNB-19 CNS; 69.5% in the test on U251 CNS; 49.3% in the test on PC-3 prostate; 66.3% with SK-MEL-5 melanoma. Further, the growth in the test with UACC-62 melanoma is 88.8%; in the test on LOX IMVI melanoma it was 15.3%; in the test with SK-MEL-28 melanoma, 98.8%; in the test on SK-MEL-2 melanoma it was 106%; in the test on EKVX NSCLC it was 74.5%; with SN12C renal it was 59.9%. For the same compound, the growth in the test on UO-31 renal is 48.4%; in the test on TK-10 renal it was 101%; in the test with ACHN renal, 72.9%; in the test on CAKI-1 renal, 41.9%; in the test with A498 renal, 101%; with CCRF-CEM leukemia, 53.4%. Moreover, in the test on MOLT-4 leukemia, the growth is 44%.
Turning to `Oc1ccc(CSc2nnc(-c3ccccc3)n2-c2ccccc2)c2cccnc12`, the growth is 13.6% in the test with HCT-15 colon; 52.4% with HT29 colon; 12.6% in the test on SNB-19 CNS; 12.8% with U251 CNS; 23% in the test on PC-3 prostate; -22% (active) with SK-MEL-5 melanoma. Moreover, the growth in the test with UACC-62 melanoma is -34.1% (active); in the test on LOX IMVI melanoma, 5.5% (active); with SK-MEL-28 melanoma, 17.7%; in the test on SK-MEL-2 melanoma, 30.8%; in the test on EKVX NSCLC, 18.5%; in the test on SN12C renal, 19.5%. Moreover, the growth with UO-31 renal is -19.8% (active); in the test on TK-10 renal, 27.3%; in the test with ACHN renal it was 6.88% (active); in the test on CAKI-1 renal, 10.5%; in the test on A498 renal, 12.7%; in the test with CCRF-CEM leukemia, 9.93% (active). For the same compound, in the test with MOLT-4 leukemia, the growth was 15.6%.
On to `Nc1ccc(-c2nnc(SCc3ccc(O)c4ncccc34)n2-c2ccccc2)cc1`, for which the growth in the test on HCT-15 colon was 11.3%; in the test on HT29 colon it was 23.8%; in the test with SNB-19 CNS it was 12.4%; in the test on U251 CNS, 8.88% (active); in the test on PC-3 prostate it was 14.1%; with SK-MEL-5 melanoma it was -54.6% (active). For the same compound, the growth with UACC-62 melanoma is 11.9%; in the test with LOX IMVI melanoma, 14%; in the test on SK-MEL-28 melanoma, 34%; in the test with SK-MEL-2 melanoma it was 12.4%; with EKVX NSCLC, 30%; in the test on SN12C renal, 5.29% (active). The growth in the test on UO-31 renal is 4.44% (active); in the test with TK-10 renal, 25.3%; in the test with ACHN renal it was 12.4%; with CAKI-1 renal it was 12.9%; with A498 renal, 15.8%; in the test on CCRF-CEM leukemia, 20.7%. Besides, the growth in the test on MOLT-4 leukemia was 29.5%.
`Nc1ccc(-c2nnc(SCc3ccc(O)c4ncccc34)o2)cc1`: the growth in the test on HCT-15 colon is 10.2%; in the test with HT29 colon, 8.36% (active); with SNB-19 CNS, 8.55% (active); in the test with U251 CNS it was -6.47% (active); in the test with PC-3 prostate, 0.0718% (active); in the test with SK-MEL-5 melanoma, -20.5% (active). The growth was -54.4% (active) with UACC-62 melanoma; 0.185% (active) with LOX IMVI melanoma; 10.6% with SK-MEL-28 melanoma; 3.45% (active) with SK-MEL-2 melanoma; -5.86% (active) with EKVX NSCLC; 6.01% (active) in the test on SN12C renal. Also, the growth in the test on UO-31 renal is -12.5% (active); with TK-10 renal it was 1.68% (active); with ACHN renal it was 2.17% (active); in the test on CAKI-1 renal, 4.38% (active); in the test on A498 renal, -40.1% (active); in the test with CCRF-CEM leukemia, 5.03% (active). In addition, in the test on MOLT-4 leukemia, the growth is 5.7% (active).
For `CCCC(=O)NC(c1cccnc1)c1cc(Cl)c2cccnc2c1O` (stereo not given), the growth with HCT-15 colon is 18.5%; with HT29 colon, 35.5%; with SNB-19 CNS it was 19.4%; in the test with U251 CNS, 24.2%; with PC-3 prostate, 41.1%; in the test with SK-MEL-5 melanoma, 34.3%. Further, the growth with UACC-62 melanoma is 23.8%; in the test on LOX IMVI melanoma, 32.7%; in the test with SK-MEL-28 melanoma, 51.9%; with SK-MEL-2 melanoma, 42.7%; in the test on EKVX NSCLC, 24%; with SN12C renal, 44.4%. In addition, the growth with UO-31 renal was 22.3%; with TK-10 renal, 47.6%; in the test with ACHN renal it was 20.5%; with CAKI-1 renal, 34.6%; in the test on A498 renal, 89.9%; with CCRF-CEM leukemia, 25%. For the same compound, the growth in the test with MOLT-4 leukemia was 30.3%.
For the compound `COc1cc(/C=N/n2cnc3oc(-c4ccccc4)cc3c2=N)cc(CN2CCCC2)c1O`, the growth is -85.2% (active) with HCT-15 colon; -48.2% (active) with HT29 colon; 21.8% in the test on SNB-19 CNS; -45.7% (active) in the test on U251 CNS; -68.6% (active) with PC-3 prostate; 91.5% in the test with SK-MEL-5 melanoma. Further, the growth in the test on UACC-62 melanoma is 96.7%; in the test on LOX IMVI melanoma, -88.5% (active); in the test on SK-MEL-28 melanoma, 91.6%; in the test with SK-MEL-2 melanoma it was 113%; in the test on EKVX NSCLC, 97%; with SN12C renal, -78.8% (active). The growth in the test with UO-31 renal is 9.45% (active); in the test on TK-10 renal it was 114%; with ACHN renal it was 75.9%; in the test on CAKI-1 renal it was 62.7%; in the test on A498 renal it was 85.7%; with CCRF-CEM leukemia, -2.49% (active). For the same compound, the growth in the test with MOLT-4 leukemia is 6.5% (active).
For `COc1cc(O)c2c(c1)/C=C/C[C@H](O)[C@H](O)C(=O)/C=C\C[C@H](C)OC2=O`, the growth in the test with HCT-15 colon was -47.5% (active); in the test on HT29 colon, 1.76% (active); with SNB-75 CNS, -2.99% (active); with SNB-19 CNS it was 52.3%; with U251 CNS, 34.6%; with SK-MEL-5 melanoma it was -57.9% (active). The growth with UACC-62 melanoma is -16.3% (active); in the test on LOX IMVI melanoma, -42.7% (active); with SK-MEL-28 melanoma, -3.57% (active); in the test on EKVX NSCLC, 44.2%; with SN12C renal it was 7.02% (active); in the test with UO-31 renal it was 13.1%. Moreover, the growth with TK-10 renal was 34.7%; in the test with ACHN renal it was 6.98% (active); in the test on CAKI-1 renal, 13.6%; in the test on CCRF-CEM leukemia it was 8.51% (active); in the test on MOLT-4 leukemia it was 5.34% (active).
`NC(=O)N1N=C(c2cc3ccccc3oc2=O)CC1c1cn(-c2ccccc2)nc1-c1ccc(Cl)cc1` (stereo not given): the growth is 19.4% with HCT-15 colon; 35.9% in the test on HT29 colon; 45% in the test with SNB-19 CNS; 30.5% in the test with U251 CNS; 25.9% in the test with PC-3 prostate; 19.5% with SK-MEL-5 melanoma. In addition, the growth in the test on UACC-62 melanoma is 38.7%; with LOX IMVI melanoma, 20.3%; with SK-MEL-28 melanoma, 60.1%; with SK-MEL-2 melanoma, 71.8%; in the test with EKVX NSCLC, 24.3%; in the test with SN12C renal, 47.4%. Moreover, the growth with UO-31 renal was 17.8%; in the test on TK-10 renal it was 93.4%; with ACHN renal it was 32.5%; with CAKI-1 renal it was 32.9%; with A498 renal it was 54.5%; with CCRF-CEM leukemia it was 7.27% (active). The growth in the test with MOLT-4 leukemia is 17.3%.
